Data published in PubChem BioAssay (Tox21).
Values without a mark were called inactive. Records with an inconclusive call do not appear. Where a call stands in place of a potency, no number is given. Activity calls are given as the source filed them. Unless noted, calls follow the shape of the dose curve; as a rule, active = well fitted curve in the direction sought with a large enough effect in the repeat runs; inconclusive = weak or mixed curves; inactive = no such curve, though single readings can be large; an effect the other way counts as inactive or inconclusive.

Columns and labels:
[1] = biological target: Thyrotropin receptor (Homo sapiens) (UniProt P16473); assay: qHTS assay to identify small molecule antagonists of the thyroid stimulating hormone receptor (TSHR) signaling pathway (AID 1259385; calls by dose curve; also: nearly all actives have a fitted effect of over 20% in size)
Thyrotropin receptor (Homo sapiens), sequence (P16473 whole entry, looked up): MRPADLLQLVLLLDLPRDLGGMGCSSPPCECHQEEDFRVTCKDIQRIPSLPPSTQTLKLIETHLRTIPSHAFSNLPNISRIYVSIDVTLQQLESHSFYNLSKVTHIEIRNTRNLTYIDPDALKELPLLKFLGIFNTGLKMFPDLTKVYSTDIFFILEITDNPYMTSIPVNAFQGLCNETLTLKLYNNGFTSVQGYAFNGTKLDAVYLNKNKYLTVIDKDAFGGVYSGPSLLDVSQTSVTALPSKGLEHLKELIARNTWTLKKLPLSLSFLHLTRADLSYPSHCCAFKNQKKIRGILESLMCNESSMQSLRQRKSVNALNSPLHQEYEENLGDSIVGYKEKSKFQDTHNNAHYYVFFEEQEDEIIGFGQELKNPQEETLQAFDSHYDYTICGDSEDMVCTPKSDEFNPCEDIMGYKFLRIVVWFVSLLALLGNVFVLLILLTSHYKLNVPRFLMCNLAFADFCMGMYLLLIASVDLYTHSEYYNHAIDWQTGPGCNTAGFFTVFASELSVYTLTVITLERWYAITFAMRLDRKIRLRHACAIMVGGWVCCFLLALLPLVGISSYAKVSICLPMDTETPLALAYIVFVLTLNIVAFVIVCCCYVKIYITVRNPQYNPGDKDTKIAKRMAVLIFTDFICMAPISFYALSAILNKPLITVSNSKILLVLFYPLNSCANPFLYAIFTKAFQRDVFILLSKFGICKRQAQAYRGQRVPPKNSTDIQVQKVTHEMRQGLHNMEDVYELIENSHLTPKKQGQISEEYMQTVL
How it was run: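 TSHR-HEK293 cells were plated and held 18 h at 37C/5% CO2, then given compound plus Ro20-1724 and stimulated with TSH at 1.5 ng/mL final. After 30 min at room temperature, cAMP was detected with cAMP-d2/anti-cAMP-cryptate (1 h) by fluorescence.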

[2] = qHTS assay to identify small molecule agonists of the estrogen receptor alpha (ER-alpha) signaling pathway in the presence of an antagonist - cell viability counter screen (AID 1259386);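 also: series mostly up to about 92 µM; cells exposed to compounds for 22 h at 37 °C before the viability read; nearly all actives have a fitted effect of over 30% in size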
How it was run: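 Using estrogen-depleted VM7Luc4E2 cells, the 15-concentration compound series was applied together with 10.0nM ICI-182,780 and incubated 22hr at 37C/5% CO2. Cell viability was then scored by CellTiter-Fluor.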

[3] = biological target: Progesterone receptor (Homo sapiens) (UniProt P06401); assay: qHTS assay to identify small molecule agonists of the progesterone receptor (PR) signaling pathway (AID 1346784; calls by dose curve; also: nearly all actives have a fitted effect of over 30% in size)
Progesterone receptor (Homo sapiens), sequence (P06401 whole entry, looked up): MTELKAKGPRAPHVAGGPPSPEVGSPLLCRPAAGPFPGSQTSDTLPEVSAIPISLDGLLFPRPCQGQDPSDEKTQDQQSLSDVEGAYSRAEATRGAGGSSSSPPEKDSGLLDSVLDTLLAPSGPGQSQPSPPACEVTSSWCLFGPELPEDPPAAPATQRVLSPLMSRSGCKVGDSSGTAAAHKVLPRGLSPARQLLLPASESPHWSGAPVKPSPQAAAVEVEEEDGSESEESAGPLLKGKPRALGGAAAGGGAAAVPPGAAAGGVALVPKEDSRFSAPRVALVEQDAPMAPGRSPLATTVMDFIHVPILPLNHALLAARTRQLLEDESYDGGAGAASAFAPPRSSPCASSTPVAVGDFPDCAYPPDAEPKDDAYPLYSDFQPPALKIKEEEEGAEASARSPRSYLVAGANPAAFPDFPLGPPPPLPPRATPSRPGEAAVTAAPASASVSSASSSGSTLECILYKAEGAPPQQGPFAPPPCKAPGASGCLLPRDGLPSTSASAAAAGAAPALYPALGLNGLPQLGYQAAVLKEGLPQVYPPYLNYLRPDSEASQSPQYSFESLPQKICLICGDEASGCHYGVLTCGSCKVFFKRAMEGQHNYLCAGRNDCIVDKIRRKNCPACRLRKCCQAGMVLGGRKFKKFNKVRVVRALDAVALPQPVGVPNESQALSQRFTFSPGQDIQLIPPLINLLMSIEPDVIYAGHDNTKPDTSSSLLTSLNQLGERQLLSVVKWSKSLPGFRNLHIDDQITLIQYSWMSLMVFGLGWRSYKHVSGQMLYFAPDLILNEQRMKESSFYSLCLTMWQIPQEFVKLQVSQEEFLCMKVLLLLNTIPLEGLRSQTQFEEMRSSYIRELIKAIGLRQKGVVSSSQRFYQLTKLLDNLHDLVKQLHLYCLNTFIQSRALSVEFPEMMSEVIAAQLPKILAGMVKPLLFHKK
How it was run: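 Seed PR-UAS-bla HEK 293T cells (2% charcoal-stripped FBS), incubate 6 hr at 37C; add compounds in DMSO, 16 hr at 37C; add LiveBLAzer B/G substrate, 2 hr RT; read fluorescence intensity.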

[4] = qHTS assay to identify small molecule antagonists of the progesterone receptor (PR) signaling pathway - cell viability counter screen (AID 1346798); also: series mostly up to about 92 µM; nearly all actives have a fitted effect of over 50% in size
How it was run: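 Measures cytotoxicity in parallel with the PR antagonist reporter read: HEK293T PR-UAS-bla cells get compound and R5020 for 16 hr, and remaining viable cells are quantified by CellTiter-Glo luminescence.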

[5] = qHTS assay to identify small molecule agonists of the progesterone receptor (PR) signaling pathway - cell viability counter screen (AID 1346799; calls by dose curve; also: nearly all actives have a fitted effect of over 45% in size)
How it was run: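 Using the same plates as the PR reporter screen, HEK293T PR-UAS-bla cells received compounds for 16 hr at 37C and were then lysed with CellTiter-Glo; luminescence was read 30 min later at room temperature.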

[6] = qHTS assay to identify small molecule agonists of the TGF-beta/Smad signaling pathway - cell viability counter screen (AID 1346829); also: top concentration of the series differs between compounds; nearly all actives have a fitted effect of over 45% in size
How it was run: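 Compound-treated SBE-bla HEK 293T cells (5 hr, 37 C) were assessed for viability with CellTiter-Glo in parallel with the reporter read.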

[7] = qHTS assay to identify small molecule agonists of the TGF-beta/Smad signaling pathway (AID 1346859; active = well fitted activation curve with a large enough effect in the signal ratio in the repeat runs, not every such curve was filed as active; the % refers to the signal ratio; also: series mostly up to about 77 µM)
How it was run: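 Beta-lactamase reporter activity downstream of Smad binding elements was measured in stably transfected HEK 293T cells; compounds were incubated for 5 hr, substrate for 2 hr at room temperature.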

[8] = biological target: Thyrotropin-releasing hormone receptor (Homo sapiens) (UniProt P34981); assay: qHTS assay to identify small molecule antagonists of the thyrotropin-releasing hormone receptor (TRHR) signaling pathway (AID 1346877; active = well fitted inhibition curve with a large enough effect in the repeat runs, not every such curve was filed as active; also: series mostly up to about 51 µM)
Thyrotropin-releasing hormone receptor (Homo sapiens), sequence (P34981 whole entry, looked up): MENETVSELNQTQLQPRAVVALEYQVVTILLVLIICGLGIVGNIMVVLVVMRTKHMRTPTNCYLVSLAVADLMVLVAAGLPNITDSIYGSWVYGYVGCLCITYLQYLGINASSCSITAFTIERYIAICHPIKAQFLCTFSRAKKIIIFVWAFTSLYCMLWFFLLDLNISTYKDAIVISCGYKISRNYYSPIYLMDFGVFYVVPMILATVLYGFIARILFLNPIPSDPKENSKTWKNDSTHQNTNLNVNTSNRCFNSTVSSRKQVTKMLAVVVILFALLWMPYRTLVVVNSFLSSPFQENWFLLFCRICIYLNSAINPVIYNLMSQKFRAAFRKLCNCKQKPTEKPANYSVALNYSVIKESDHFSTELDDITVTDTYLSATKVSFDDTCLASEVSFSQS
How it was run: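 Calcium signal in dye-loaded TRHR/HEK293 cells; compounds added 5 min before TRH (1 nM final); fluorescence monitored 3 min at 1 s steps.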

[9] = biological target: Thyrotropin-releasing hormone receptor (Homo sapiens) (UniProt P34981); assay: qHTS assay to identify small molecule agonists of the thyrotropin-releasing hormone receptor (TRHR) signaling pathway (AID 1346891; calls by dose curve;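 also: HEK293 cells expressing TRHR with calcium dye readout; series mostly up to about 58 µM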)
How it was run: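 Overnight-plated (18 h, 37 °C, 5% CO2) TRHR-Hek293 cells; 2 h calcium dye at 37 °C; compound in DMSO; 3-min kinetic fluorescence read.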

[10] = Caspase-3/7 induction in HepG2 cells by small molecules, qHTS assay (AID 1346978); also: nearly all actives have a fitted effect of over 15% in size
How it was run: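 Wild-type HepG2 cells (2,000/well) were settled 5 h at 37 C, 5% CO2, then exposed to compounds in DMSO for 17 h. Caspase-3/7 activity was read by luminescence 30 min after adding Caspase-Glo 3/7 reagent at room temperature.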

[11] = Caspase-3/7 induction in CHO-K1 cells by small molecules, qHTS cell viability counter screen (AID 1346979); also: nearly all actives have a fitted effect of over 35% in size
How it was run: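 Multiplexed with Caspase-Glo 3/7 in CHO-K1 cells, this counter screen added CellTiter-Fluor after 16hr of compound exposure and recorded fluorescence 1hr later.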

[12] = Caspase-3/7 induction in CHO-K1 cells by small molecules, qHTS assay (AID 1346980); also: nearly all actives have a fitted effect of over 15% in size
How it was run: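 Wild-type cells were seeded at 1,500 per well and settled 5 hr at 37 C, 5% CO2, then exposed to DMSO-dissolved compounds for 17 hr. Caspase-Glo 3/7 reagent was added, and luminescence was read after 30min at room temperature.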

[13] = Caspase-3/7 induction in HepG2 cells by small molecules, qHTS cell viability counter screen (AID 1346981); also: series mostly up to about 92 µM; nearly all actives have a fitted effect of over 30% in size
How it was run: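 After a 5-hr attachment period at 37 C and 5% CO2, wild-type HepG2 cells received compounds in DMSO. Sixteen hours later CellTiter-Fluor was dispensed and the fluorescent signal quantified after a further hour.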

[14] = biological target: Nuclear receptor subfamily 1 group I member 2 (Homo sapiens) (UniProt O75469); assay: Human pregnane X receptor (PXR) small molecule agonists, qHTS assay (AID 1346982); also: nearly all actives have a fitted effect of over 35% in size; also: potency is read from the fitted curve at half-maximal effect
Nuclear receptor subfamily 1 group I member 2 (Homo sapiens), sequence (O75469 whole entry, looked up): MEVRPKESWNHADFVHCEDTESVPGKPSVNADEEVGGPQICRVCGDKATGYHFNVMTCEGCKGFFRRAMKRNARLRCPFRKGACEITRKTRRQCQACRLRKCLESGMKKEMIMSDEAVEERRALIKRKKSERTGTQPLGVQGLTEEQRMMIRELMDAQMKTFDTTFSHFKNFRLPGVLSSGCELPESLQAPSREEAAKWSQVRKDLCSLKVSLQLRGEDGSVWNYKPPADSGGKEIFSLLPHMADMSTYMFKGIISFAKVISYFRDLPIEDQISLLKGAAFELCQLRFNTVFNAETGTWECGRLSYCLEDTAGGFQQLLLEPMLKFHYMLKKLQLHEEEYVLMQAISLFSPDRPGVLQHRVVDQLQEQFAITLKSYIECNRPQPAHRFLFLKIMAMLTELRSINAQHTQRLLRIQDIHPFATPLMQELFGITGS
How it was run: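 Tox21 qHTS; PXR-Luc HepG2; compounds pinned from DMSO; 24 hr, 37 C; ONE-Glo luciferase detection, 30 min room temperature.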

[15] = qHTS assay to identify small molecule antagonists of the TGF-beta/Smad signaling pathway - cell viability counter screen (AID 1346824); also: nearly all actives have a fitted effect of over 50% in size
How it was run: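 SBE-bla HEK 293T cells were plated overnight at 37 C, then given compounds in DMSO plus TGF-beta1 (added as 0.25 ng/mL solution) for 5 hr. After the bla read, CellTiter-Glo was added to the same wells and luminescence read after 30 min at room temperature.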

[16] = Human pregnane X receptor (PXR) small molecule agonists, qHTS cell viability counter screen (AID 1346977); also: nearly all actives have a fitted effect of over 50% in size
How it was run: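 After a 5hr pre-incubation, PXR-Luc HepG2 cells received compounds plus positive control in DMSO and were kept 24hr at 37C. Cell viability was quantified by fluorescence from CellTiter-Fluor added for the final hour.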

[17] = biological target: Nuclear receptor subfamily 1 group I member 2 (Rattus norvegicus) (UniProt Q9R1A7); assay: Rat pregnane X receptor (rPXR) activation by small molecules, qHTS assay (AID 1346983); settings: rPXR luciferase reporter cells, One-Glo luminescence, 24 h; active compounds read high; also: nearly all actives have a fitted effect of over 20% in size
Nuclear receptor subfamily 1 group I member 2 (Rattus norvegicus), sequence (Q9R1A7 whole entry, looked up): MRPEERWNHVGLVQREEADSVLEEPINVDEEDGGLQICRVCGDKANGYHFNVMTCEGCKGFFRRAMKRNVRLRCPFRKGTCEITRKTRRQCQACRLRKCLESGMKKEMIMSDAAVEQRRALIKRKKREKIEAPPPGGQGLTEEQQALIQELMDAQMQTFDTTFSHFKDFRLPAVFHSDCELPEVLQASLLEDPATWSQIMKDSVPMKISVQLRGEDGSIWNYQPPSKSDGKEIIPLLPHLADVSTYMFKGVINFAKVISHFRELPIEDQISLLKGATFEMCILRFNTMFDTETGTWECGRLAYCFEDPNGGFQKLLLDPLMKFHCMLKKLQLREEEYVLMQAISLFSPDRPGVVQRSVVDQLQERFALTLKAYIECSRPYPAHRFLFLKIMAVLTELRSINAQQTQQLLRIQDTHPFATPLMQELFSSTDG
How it was run: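 Cell-based rPXR luciferase reporter assay, 2,000 cells per well, rested 5hr at 37 C before compound addition in DMSO, then 24 hr at 37 C. One-Glo reagent was added and luminescence read after 30 min at room temperature.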

[18] = biological target: Nuclear receptor subfamily 1 group I member 2 (Homo sapiens) (UniProt O75469); assay: CYP3A4 induction through human pregnane X receptor (PXR) by small molecules, qHTS assay (AID 1346984); also: nearly all actives have a fitted effect of over 40% in size
How it was run: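 Cells (DPX-2; HepG2 with PXR element plus CYP3A4-promoter luciferase) settled 5hr, then were treated 24hr at 37C. A 3hr, 3uM-final Luciferin-IPA step preceded luminescence measurement with One-Glo.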

[19] = biological target: Nuclear receptor subfamily 1 group I member 2 (Homo sapiens) (UniProt O75469); assay: Human pregnane X receptor (PXR) activation by small molecules, qHTS assay (AID 1346985); also: nearly all actives have a fitted effect of over 40% in size
How it was run: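 DPX-2 cells (HepG2 co-transfected with a PXR response element and a CYP3A4-promoter luciferase construct) were seeded at 2,000 per well, rested 5 hr at 37C, then exposed to DMSO-dissolved compounds for 24 hr. Activation was read as luciferase luminescence.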

[20] = biological target: Progesterone receptor (Homo sapiens) (UniProt P06401); assay: qHTS assay to identify small molecule antagonists of the progesterone receptor (PR) signaling pathway (AID 1346795; active = well fitted inhibition curve with a large enough effect in the signal ratio in the repeat runs, not every such curve was filed as active; the % refers to the signal ratio)
How it was run: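 Screening used a GripTite HEK293T line with PR-responsive UAS-beta-lactamase. Cells were challenged with compound in the presence of 1 nM R5020 final for 16 hr at 37C; B/G FRET substrate, 2 hr room temperature, fluorescence.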

## O=C(/N=N/C(=O)OCc1ccccc1)OCc1ccccc1
[1]
  outcome: inactive
[2]
  Potency: inactive
[3]
  Potency: inactive
[4]
  Potency: inactive
[5]
  Potency: inactive
[6]
  outcome: inactive
[7]
  outcome: inactive
[8]
  outcome: inactive
[9]
  outcome: inactive
[10]
  Potency: inactive
[11]
  Potency: inactive
[12]
  outcome: inactive
[13]
  Potency: inactive
[14]
  Potency: 30.6 µM (active)

## COCCOCCOCCOCCOCCO
[1]
  outcome: inactive
[2]
  Potency: inactive
[3]
  Potency: inactive
[4]
  Potency: inactive
[5]
  Potency: inactive
[15]
  outcome: inactive
[6]
  outcome: inactive
[7]
  outcome: inactive
[8]
  outcome: inactive
[9]
  outcome: inactive
[10]
  Potency: inactive
[11]
  Potency: inactive
[12]
  outcome: inactive
[13]
  Potency: inactive
[14]
  Potency: inactive

## Cc1cc2cc3c(C)cc(=O)oc3c(C)c2o1
[1]
  outcome: inactive
[2]
  Potency: inactive
[3]
  Potency: inactive
[4]
  Potency: inactive
[5]
  Potency: inactive
[15]
  outcome: inactive
[6]
  outcome: inactive
[7]
  outcome: inactive
[8]
  outcome: inactive
[9]
  outcome: inactive
[16]
  Potency: inactive
[10]
  Potency: inactive
[11]
  Potency: inactive
[13]
  Potency: inactive
[14]
  Potency: 5.96 µM (active)
[17]
  max activation: 1.62%
[18]
  Potency: inactive
[19]
  Potency: inactive

## BrCc1cccc(Oc2ccccc2)c1
[1]
  outcome: inactive
[2]
  Potency: inactive
[3]
  Potency: inactive
[4]
  Potency: inactive
[5]
  Potency: inactive
[15]
  outcome: inactive
[6]
  outcome: inactive
[7]
  outcome: inactive
[8]
  outcome: inactive
[9]
  outcome: inactive
[16]
  Potency: inactive
[10]
  Potency: inactive
[11]
  Potency: inactive
[12]
  outcome: inactive
[14]
  Potency: 61.1 µM (active)

## CCCCC(CC)COCCO (centres undefined)
[1]
  outcome: inactive
[2]
  Potency: inactive
[3]
  Potency: inactive
[20]
  Potency: inactive
[5]
  Potency: inactive
[15]
  outcome: inactive
[7]
  outcome: inactive
[8]
  outcome: inactive
[9]
  outcome: inactive
[16]
  Potency: inactive
[10]
  Potency: inactive
[11]
  Potency: inactive
[12]
  outcome: inactive
[13]
  Potency: inactive
[14]
  Potency: inactive

## Cc1ccc2c(c1)OCC(=O)CO2
[1]
  outcome: inactive
[2]
  Potency: inactive
[3]
  Potency: inactive
[20]
  Potency: inactive
[5]
  Potency: inactive
[15]
  outcome: inactive
[6]
  outcome: inactive
[7]
  outcome: inactive
[8]
  outcome: inactive
[9]
  outcome: inactive
[16]
  Potency: inactive
[10]
  Potency: inactive
[11]
  Potency: inactive
[12]
  outcome: inactive
[14]
  Potency: inactive

## O=C(O)c1ccc(Cl)cc1Cl
[1]
  outcome: inactive
[2]
  Potency: inactive
[3]
  Potency: inactive
[20]
  Potency: inactive
[5]
  Potency: inactive
[15]
  outcome: inactive
[6]
  outcome: inactive
[7]
  outcome: inactive
[8]
  outcome: inactive
[9]
  outcome: inactive
[10]
  Potency: inactive
[11]
  Potency: inactive
[12]
  outcome: inactive
[13]
  Potency: inactive
[14]
  Potency: inactive

## C[C@H](CCC(=O)O)[C@H]1CC[C@H]2[C@@H]3C(=O)C[C@@H]4CC(=O)CC[C@]4(C)[C@H]3CC(=O)[C@]12C
[1]
  outcome: inactive
[2]
  Potency: inactive
[3]
  Potency: inactive
[20]
  Potency: inactive
[5]
  Potency: inactive
[15]
  outcome: inactive
[6]
  outcome: inactive
[8]
  outcome: inactive
[9]
  outcome: inactive
[10]
  Potency: inactive
[11]
  Potency: inactive
[12]
  outcome: inactive
[13]
  Potency: inactive
[14]
  Potency: inactive
[17]
  max activation: -0.558%
[18]
  Potency: inactive
[19]
  Potency: inactive
